# In PubChem BioAssay (NCATS):
# Results filed as inconclusive are left out. Calls of active or inactive are those of the source. Calls follow the shape of the dose curve; as a rule, active = well fitted inhibition curve with a large enough effect; inconclusive = small, poorly fitted or top-dose-only effect; inactive = no such curve, though single readings can be large or run the other way.
# Molecular target: N-terminal Xaa-Pro-Lys N-methyltransferase 1 (Homo sapiens) (UniProt Q9BV86)
# Assay: qHTS Assay for Inhibitors of N-terminal methyltransferase 1 (NTMT1): LOPAC validation of the NTMT1 SAHH-coupled ThioGlo3 Assay (AID 1347143); also: nearly all actives have a fitted effect of over 70% in size
# Settings: recombinant NTMT1, SAHH-coupled ThioGlo3 fluorescence; series mostly up to 114 µM; activity change, negative = inhibition: at the top concentration
# Procedure, shortened: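 Fluorescence read-out (excitation 340nm, emission 450nm) of SAH-derived thiol, measured via SAHH coupling and ThioGlo3, taken immediately and after a 30 min room-temperature reaction, then normalized to the background read. Enzyme: NTMT1 at 125nM; cofactor SAM 100uM in the added reagent.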
# % is scaled to controls: 0 for no effect and ±100 for the full control effect; potency is read from the fitted curve at half-maximal effect.
# Sequence of N-terminal Xaa-Pro-Lys N-methyltransferase 1 (Homo sapiens) (Q9BV86 whole entry, looked up): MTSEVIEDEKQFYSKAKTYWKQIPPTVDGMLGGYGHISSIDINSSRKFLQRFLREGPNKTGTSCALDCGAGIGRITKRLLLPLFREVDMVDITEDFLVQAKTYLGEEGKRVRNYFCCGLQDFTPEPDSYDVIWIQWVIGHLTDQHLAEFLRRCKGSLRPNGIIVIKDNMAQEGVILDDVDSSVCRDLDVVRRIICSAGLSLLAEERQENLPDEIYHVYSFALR
SMILES,"activity change, negative = inhibition",Potency
CCN(CC)CCOC(=O)c1ccc(N)cc1,-7.25% (inactive),–
CC(=O)N[C@@H](CS)C(=O)O,42.5% (inactive),–
O=C(NCCN1CCOCC1)c1ccc(Cl)cc1,-7.66% (inactive),–
O=C1NC(=O)C(c2ccccc2)(c2ccccc2)N1,-8.4% (inactive),–
O=C(O)CCc1nc(-c2ccccc2)c(-c2ccccc2)o1,-24.9% (inactive),–
CN(C)CCC(c1ccccc1)c1ccccn1 (stereo unspecified),-14.4% (inactive),–
COc1ccccc1N1CCN(CCCNc2cc(=O)n(C)c(=O)n2C)CC1,-18.9% (inactive),–
CC(C)NCC(O)COc1cccc2[nH]ccc12 (stereo unspecified),-17.5% (inactive),–
Cc1cccc(C)c1OCC(C)N (stereo unspecified),-28% (inactive),–
CC(=O)O[C@]1(C(C)=O)CC[C@H]2[C@@H]3C=C(Cl)C4=CC(=O)[C@@H]5C[C@@H]5[C@]4(C)[C@H]3CC[C@@]21C,-2.91% (inactive),–
CC1=C(/C=C/C(C)=C/C=C/C(C)=C/C(=O)Nc2ccc(O)cc2)C(C)(C)CCC1,-20.3% (inactive),–
CC(C)(C)c1ccc(C(O)CCCN2CCC(C(O)(c3ccccc3)c3ccccc3)CC2)cc1 (stereo unspecified),-12.1% (inactive),–
Clc1ccc(Cn2c(CN3CCCC3)nc3ccccc32)cc1,-18% (inactive),–
O=C1NCC2(CCN(CCc3ccccc3)CC2)O1,-10.9% (inactive),–
CCN1CCC[C@H]1CNC(=O)c1cc(S(N)(=O)=O)ccc1OC,-9.76% (inactive),–
O=c1c(-c2ccc(O)cc2)coc2cc(O)ccc12,–,50.1 µM (active)
C[N+](C)(C)CCCCCC[N+](C)(C)C,–,inactive
CCN(CC)CCNC(=O)c1ccc(N)cc1,-16.1% (inactive),–
CCCCC1C(=O)N(c2ccccc2)N(c2ccccc2)C1=O,-9.63% (inactive),–
CC(=O)CCCCn1c(=O)c2c(ncn2C)n(C)c1=O,-16.6% (inactive),–
CC(=O)c1ccc(S(=O)(=O)NC(=O)NC2CCCCC2)cc1,-10.4% (inactive),–
CC(C)OC(=O)C(C)(C)Oc1ccc(C(=O)c2ccc(Cl)cc2)cc1,3.89% (inactive),–
NC(N)=Nc1nc(CSCC/C(N)=N/S(N)(=O)=O)cs1,-0.294% (inactive),–
O=c1cc(-c2ccc(O)cc2)oc2cc(O)cc(O)c12,–,89.1 µM (active)
CCCNC(=O)NS(=O)(=O)c1ccc(Cl)cc1,-20.7% (inactive),–
COC(=O)[C@@H]1[C@H]2C[C@H]3c4[nH]c5ccccc5c4CCN3C[C@@H]2CC[C@@H]1O,–,79.4 µM (active)
